# Measured values published in the supplement of paper PMC4466140.
# Biological target: AgAbp1
# Assay: SPOT peptide array binding signal intensity (averaged, normalized) (arbitrary units (background-subtracted, floor 0; scale differs between SH3 domains)); higher = stronger binding of the SH3 domain to the peptide
# Experimental: (§1)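 GST-tagged SH3 domains from S. cerevisiae (Sc), A. gossypii (Ag), C. albicans (Ca) and S. pombe (Sp) were incubated at 10 ug/ml overnight at 4 C on cellulose SPOT membranes carrying 292 synthetic 15-mer peptides mined from the S. cerevisiae proteome (cysteines replaced by serines). Binding was detected with anti-GST antibody, HRP secondary and chemiluminescence, quantified with Genespotter, and reported as normalized spot intensities averaged over biological replicates.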
row,Binder,SPOT peptide array binding signal intensity
1,TKIRRRPQQPLTDFT,21

# Biological target: AgBbc1
# Assay: as above
# Experimental: as §1
row,Binder,SPOT peptide array binding signal intensity
1,TKIRRRPQQPLTDFT,109

# Biological target: AgBem1-D1
# Assay: as above
# Experimental: as §1
row,Binder,SPOT peptide array binding signal intensity
1,TKIRRRPQQPLTDFT,32

# Biological target: AgBzz1-D1
# Assay: as above
# Experimental: as §1
row,Binder,SPOT peptide array binding signal intensity
1,TKIRRRPQQPLTDFT,42.5

# Biological target: AgBzz1-D2
# Assay: as above
# Experimental: as §1
row,Binder,SPOT peptide array binding signal intensity
1,TKIRRRPQQPLTDFT,82

# Biological target: AgCyk3
# Assay: as above
# Experimental: as §1
row,Binder,SPOT peptide array binding signal intensity
1,TKIRRRPQQPLTDFT,2

# Biological target: AgFus1
# Assay: as above
# Experimental: as §1
row,Binder,SPOT peptide array binding signal intensity
1,TKIRRRPQQPLTDFT,150

# Biological target: AgHof1
# Assay: as above
# Experimental: as §1
row,Binder,SPOT peptide array binding signal intensity
1,TKIRRRPQQPLTDFT,39.8

# Biological target: AgHse1
# Assay: as above
# Experimental: as §1
row,Binder,SPOT peptide array binding signal intensity
1,TKIRRRPQQPLTDFT,61.5

# Biological target: AgLsb1
# Assay: as above
# Experimental: as §1
row,Binder,SPOT peptide array binding signal intensity
1,TKIRRRPQQPLTDFT,22

# Biological target: AgLsb4
# Assay: as above
# Experimental: as §1
row,Binder,SPOT peptide array binding signal intensity
1,TKIRRRPQQPLTDFT,18

# Biological target: AgMyo5
# Assay: as above
# Experimental: as §1
row,Binder,SPOT peptide array binding signal intensity
1,TKIRRRPQQPLTDFT,0.5

# Biological target: AgNbp2
# Assay: as above
# Experimental: as §1
row,Binder,SPOT peptide array binding signal intensity
1,TKIRRRPQQPLTDFT,6

# Biological target: AgRvs167
# Assay: as above
# Experimental: as §1
row,Binder,SPOT peptide array binding signal intensity
1,TKIRRRPQQPLTDFT,2.33

# Biological target: AgSho1
# Assay: as above
# Experimental: as §1
row,Binder,SPOT peptide array binding signal intensity
1,TKIRRRPQQPLTDFT,3

# Biological target: AgSla1-D1-D2
# Assay: as above
# Experimental: as §1
row,Binder,SPOT peptide array binding signal intensity
1,TKIRRRPQQPLTDFT,12.5

# Biological target: AgSla1-D3
# Assay: as above
# Experimental: as §1
row,Binder,SPOT peptide array binding signal intensity
1,TKIRRRPQQPLTDFT,3.5

# Biological target: CaAbp1-D1
# Assay: as above
# Experimental: as §1
row,Binder,SPOT peptide array binding signal intensity
1,TKIRRRPQQPLTDFT,276

# Biological target: CaAbp1-D2
# Assay: as above
# Experimental: as §1
row,Binder,SPOT peptide array binding signal intensity
1,TKIRRRPQQPLTDFT,158

# Biological target: CaBbc1
# Assay: as above
# Experimental: as §1
row,Binder,SPOT peptide array binding signal intensity
1,TKIRRRPQQPLTDFT,518

# Biological target: CaBem1-D1
# Assay: as above
# Experimental: as §1
row,Binder,SPOT peptide array binding signal intensity
1,TKIRRRPQQPLTDFT,13

# Biological target: CaBzz1-D1
# Assay: as above
# Experimental: as §1
row,Binder,SPOT peptide array binding signal intensity
1,TKIRRRPQQPLTDFT,137

# Biological target: CaBzz1-D2
# Assay: as above
# Experimental: as §1
row,Binder,SPOT peptide array binding signal intensity
1,TKIRRRPQQPLTDFT,147

# Biological target: CaCyk3
# Assay: as above
# Experimental: as §1
row,Binder,SPOT peptide array binding signal intensity
1,TKIRRRPQQPLTDFT,76

# Biological target: CaFus1
# Assay: as above
# Experimental: as §1
row,Binder,SPOT peptide array binding signal intensity
1,TKIRRRPQQPLTDFT,338

# Biological target: CaHof1
# Assay: as above
# Experimental: as §1
row,Binder,SPOT peptide array binding signal intensity
1,TKIRRRPQQPLTDFT,0.25

# Biological target: CaHse1
# Assay: as above
# Experimental: as §1
row,Binder,SPOT peptide array binding signal intensity
1,TKIRRRPQQPLTDFT,6.5

# Biological target: CaLsb1
# Assay: as above
# Experimental: as §1
row,Binder,SPOT peptide array binding signal intensity
1,TKIRRRPQQPLTDFT,≤ 0

# Biological target: CaLsb4
# Assay: as above
# Experimental: as §1
row,Binder,SPOT peptide array binding signal intensity
1,TKIRRRPQQPLTDFT,22.5

# Biological target: CaMyo5
# Assay: as above
# Experimental: as §1
row,Binder,SPOT peptide array binding signal intensity
1,TKIRRRPQQPLTDFT,1.5

# Biological target: CaNbp2
# Assay: as above
# Experimental: as §1
row,Binder,SPOT peptide array binding signal intensity
1,TKIRRRPQQPLTDFT,48.5

# Biological target: CaRvs167
# Assay: as above
# Experimental: as §1
row,Binder,SPOT peptide array binding signal intensity
1,TKIRRRPQQPLTDFT,2.67

# Biological target: CaRvs167-3
# Assay: as above
# Experimental: as §1
row,Binder,SPOT peptide array binding signal intensity
1,TKIRRRPQQPLTDFT,15.5

# Biological target: CaSho1
# Assay: as above
# Experimental: as §1
row,Binder,SPOT peptide array binding signal intensity
1,TKIRRRPQQPLTDFT,38

# Biological target: CaSla1-D1-D2
# Assay: as above
# Experimental: as §1
row,Binder,SPOT peptide array binding signal intensity
1,TKIRRRPQQPLTDFT,24

# Biological target: CaSla1-D3
# Assay: as above
# Experimental: as §1
row,Binder,SPOT peptide array binding signal intensity
1,TKIRRRPQQPLTDFT,0.5

# Biological target: ScAbp1
# Assay: as above
# Experimental: as §1
row,Binder,SPOT peptide array binding signal intensity
1,TKIRRRPQQPLTDFT,25

# Biological target: ScBbc1
# Assay: as above
# Experimental: as §1
row,Binder,SPOT peptide array binding signal intensity
1,TKIRRRPQQPLTDFT,63.5

# Biological target: ScBem1-D1
# Assay: as above
# Experimental: as §1
row,Binder,SPOT peptide array binding signal intensity
1,TKIRRRPQQPLTDFT,10

# Biological target: ScBzz1-D1
# Assay: as above
# Experimental: as §1
row,Binder,SPOT peptide array binding signal intensity
1,TKIRRRPQQPLTDFT,33

# Biological target: ScBzz1-D2
# Assay: as above
# Experimental: as §1
row,Binder,SPOT peptide array binding signal intensity
1,TKIRRRPQQPLTDFT,18

# Biological target: ScCyk3
# Assay: as above
# Experimental: as §1
row,Binder,SPOT peptide array binding signal intensity
1,TKIRRRPQQPLTDFT,38

# Biological target: ScFus1
# Assay: as above
# Experimental: as §1
row,Binder,SPOT peptide array binding signal intensity
1,TKIRRRPQQPLTDFT,44

# Biological target: ScHof1
# Assay: as above
# Experimental: as §1
row,Binder,SPOT peptide array binding signal intensity
1,TKIRRRPQQPLTDFT,≤ 0

# Biological target: ScHse1
# Assay: as above
# Experimental: as §1
row,Binder,SPOT peptide array binding signal intensity
1,TKIRRRPQQPLTDFT,281

# Biological target: ScLsb1
# Assay: as above
# Experimental: as §1
row,Binder,SPOT peptide array binding signal intensity
1,TKIRRRPQQPLTDFT,4.75

# Biological target: ScLsb2
# Assay: as above
# Experimental: as §1
row,Binder,SPOT peptide array binding signal intensity
1,TKIRRRPQQPLTDFT,1

# Biological target: ScLsb3
# Assay: as above
# Experimental: as §1
row,Binder,SPOT peptide array binding signal intensity
1,TKIRRRPQQPLTDFT,115

# Biological target: ScLsb4
# Assay: as above
# Experimental: as §1
row,Binder,SPOT peptide array binding signal intensity
1,TKIRRRPQQPLTDFT,15

# Biological target: ScMyo3
# Assay: as above
# Experimental: as §1
row,Binder,SPOT peptide array binding signal intensity
1,TKIRRRPQQPLTDFT,1

# Biological target: ScMyo5
# Assay: as above
# Experimental: as §1
row,Binder,SPOT peptide array binding signal intensity
1,TKIRRRPQQPLTDFT,2

# Biological target: ScNbp2
# Assay: as above
# Experimental: as §1
row,Binder,SPOT peptide array binding signal intensity
1,TKIRRRPQQPLTDFT,93

# Biological target: ScPex13
# Assay: as above
# Experimental: as §1
row,Binder,SPOT peptide array binding signal intensity
1,TKIRRRPQQPLTDFT,6.75

# Biological target: ScRvs167
# Assay: as above
# Experimental: as §1
row,Binder,SPOT peptide array binding signal intensity
1,TKIRRRPQQPLTDFT,14

# Biological target: ScSho1
# Assay: as above
# Experimental: as §1
row,Binder,SPOT peptide array binding signal intensity
1,TKIRRRPQQPLTDFT,148

# Biological target: ScSla1-D1-D2
# Assay: as above
# Experimental: as §1
row,Binder,SPOT peptide array binding signal intensity
1,TKIRRRPQQPLTDFT,240

# Biological target: ScSla1-D3
# Assay: as above
# Experimental: as §1
row,Binder,SPOT peptide array binding signal intensity
1,TKIRRRPQQPLTDFT,38.5

# Biological target: SpAbp1-D1
# Assay: as above
# Experimental: as §1
row,Binder,SPOT peptide array binding signal intensity
1,TKIRRRPQQPLTDFT,94

# Biological target: SpBbc1
# Assay: as above
# Experimental: as §1
row,Binder,SPOT peptide array binding signal intensity
1,TKIRRRPQQPLTDFT,5.75

# Biological target: SpBzz1-D1
# Assay: as above
# Experimental: as §1
row,Binder,SPOT peptide array binding signal intensity
1,TKIRRRPQQPLTDFT,253

# Biological target: SpBzz1-D2
# Assay: as above
# Experimental: as §1
row,Binder,SPOT peptide array binding signal intensity
1,TKIRRRPQQPLTDFT,≤ 0

# Biological target: SpCyk3
# Assay: as above
# Experimental: as §1
row,Binder,SPOT peptide array binding signal intensity
1,TKIRRRPQQPLTDFT,1.5

# Biological target: SpHof1
# Assay: as above
# Experimental: as §1
row,Binder,SPOT peptide array binding signal intensity
1,TKIRRRPQQPLTDFT,65.5

# Biological target: SpHof1-2
# Assay: as above
# Experimental: as §1
row,Binder,SPOT peptide array binding signal intensity
1,TKIRRRPQQPLTDFT,5.5

# Biological target: SpHof1-3
# Assay: as above
# Experimental: as §1
row,Binder,SPOT peptide array binding signal intensity
1,TKIRRRPQQPLTDFT,164

# Biological target: SpHse1
# Assay: as above
# Experimental: as §1
row,Binder,SPOT peptide array binding signal intensity
1,TKIRRRPQQPLTDFT,93

# Biological target: SpLsb1
# Assay: as above
# Experimental: as §1
row,Binder,SPOT peptide array binding signal intensity
1,TKIRRRPQQPLTDFT,5

# Biological target: SpLsb4
# Assay: as above
# Experimental: as §1
row,Binder,SPOT peptide array binding signal intensity
1,TKIRRRPQQPLTDFT,104

# Biological target: SpMyo1
# Assay: as above
# Experimental: as §1
row,Binder,SPOT peptide array binding signal intensity
1,TKIRRRPQQPLTDFT,8

# Biological target: SpNbp2
# Assay: as above
# Experimental: as §1
row,Binder,SPOT peptide array binding signal intensity
1,TKIRRRPQQPLTDFT,10.5

# Biological target: SpPex13
# Assay: as above
# Experimental: as §1
row,Binder,SPOT peptide array binding signal intensity
1,TKIRRRPQQPLTDFT,1

# Biological target: SpRvs167
# Assay: as above
# Experimental: as §1
row,Binder,SPOT peptide array binding signal intensity
1,TKIRRRPQQPLTDFT,11.8

# Biological target: SpSla1-D1-D2
# Assay: as above
# Experimental: as §1
row,Binder,SPOT peptide array binding signal intensity
1,TKIRRRPQQPLTDFT,1

# Biological target: SpSla1-D3
# Assay: as above
# Experimental: as §1
row,Binder,SPOT peptide array binding signal intensity
1,TKIRRRPQQPLTDFT,≤ 0
